Experimental data: PubChem BioAssay (NCATS)
Several values for one entry are separate records, joined by “and”; a condition that tells them apart may be missing. Equal entries are not always repeated. Inconclusive results are not listed. Activity calls are given as the source filed them. Unless noted, calls come from the whole dose curve; as a rule, active = well fitted curve in the direction sought with a large enough effect; inconclusive = small, poorly fitted or top-dose-only effect, or another doubt; inactive = no such curve, though single readings can be large; an effect the other way counts as inactive or inconclusive.

Tests used:
[1] = Cell Viability - Renal Proximal Tubule (AID 545); conditions: renal proximal tubule cells viability, primary cells of rat origin; at 91.7 µM (top of the series);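 note: cells exposed to compound for 40 hours; nearly all actives have a fitted effect of over 40% in size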
In short: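 Rat kidney proximal tubule cells, freshly isolated; 1000 cells/well, 5 hr settle, compound 40 hr 37 °C. CellTiter-Glo 20 min RT, luminescence read. AC50 by standard Hill fit.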

[2] = Cellular Toxicity (caspase-3) Jurkat (AID 655); conditions: Jurkat caspase-3 activation, luminescence, DMSO = 0%, tamoxifen = 100%; at 92.2 µM (top of the series);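 note: cells exposed to compound for 16 h at 37 °C before reading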
In short: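 Luminescent caspase-3/7 readout (aminoluciferin substrate cleavage) in human T-cell leukemia Jurkat cells after 16 hr compound exposure. Concentration-response normalized to DMSO and 100 uM tamoxifen; AC50 by standard Hill equation.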

[3] = Cell Viability - LYMP2-001 (AID 921);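 note: 0% = DMSO only and full inhibition = tetraoctylammonium bromide control wells; nearly all actives have a fitted effect of over 70% in size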
In short: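 CellTiter-Glo luminescence (intracellular ATP) after 24 hr compound exposure at 37 C, 2500 lymphoblastoid cells/well in complete medium. AC50 fitted with standard Hill equation; tetraoctylammonium bromide positive control.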

[4] = Cell Viability - LYMP1-003 - Assay at 24 hr (AID 963);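 note: plate controls were DMSO only for no effect and tetraoctylammonium bromide positive control for full effect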
In short: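 Human lymphoblastoid LYMP1-003 cells, 2500/well, treated 24 h at 37 C in complete medium. Viability read as intracellular ATP by CellTiter-Glo luminescence after 30 min at room temperature; AC50 from Hill-equation fits of qHTS concentration-response.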

[5] = Cell Viability - LYMP2-004 (AID 966);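 note: plate controls were DMSO only for no effect and tetraoctylammonium bromide control for full effect; nearly all actives have a fitted effect of over 65% in size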
In short: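 Lymphoblastoid LYMP2-004 cells, 2500 per well, were preincubated for 5 hr and then treated with compound for 24 h at 37 C in complete medium. Viability was read as cellular ATP by CellTiter-Glo luminescence, and AC50 values were taken from Hill fits to concentration-response data.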

[6] = Cell Viability - LYMP2-005 (AID 967);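 note: plate controls were DMSO only for no effect and 92 µM tetraoctylammonium bromide control for full effect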
In short: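 Steps: seed 2500 LYMP2-005 cells/well, incubate 5 h at 37 C, add compound, incubate 24 h at 37 C, add CellTiter-Glo, wait 30 min at RT, read luminescence. Concentration-response data fitted to Hill equation for AC50.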

[7] = Cell Viability - LYMP2-019 (AID 973);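 note: 0% = DMSO alone and full effect = 92 µM tetraoctylammonium bromide; nearly all actives have a fitted effect of over 55% in size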
In short: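 Human lymphoblastoid LYMP2-019 cells (2500/well) preincubated 5 h at 37 C, then treated 24 h at 37 C in complete medium. Viability by CellTiter-Glo ATP luminescence after 30 min at room temperature; AC50 from Hill fits.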

[8] = Cell Viability - LYMP2-021 (AID 974);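 note: compound exposure lasts 24 hours at 37 °C; % is set by controls: 0 for no effect and ±100 for the full control effect; nearly all actives have a fitted effect of over 55% in size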
In short: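 Human lymphoblastoid LYMP2-021 cells, 2500/well in complete medium, treated 24 hours at 37 C. Intracellular ATP by CellTiter-Glo luminescence (30 min, RT); AC50 from Hill fits of concentration-response.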

[9] = Cell Viability - LYMP2-023 (AID 975);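 note: cellular ATP measured by luciferase luminescence as viability proxy; plate controls were DMSO only for no effect and 92 µM tetraoctylammonium bromide control for full effect; nearly all actives have a fitted effect of over 55% in size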
In short: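 LYMP2-023 human lymphoblastoid cells, 2500/well, preincubated 5 hr at 37 C, then compound-treated 24 hr at 37 C in complete medium. CellTiter-Glo luminescence (ATP) after 30 min at room temperature; AC50 from Hill-equation fits; tetraoctylammonium bromide positive control.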

[10] = Cell Viability - LYMP2-025 (AID 976);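 note: plate controls were DMSO only for no effect and tetraoctylammonium bromide control for full effect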
In short: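 Human lymphoblastoid LYMP2-025 cells, 2500/well, exposed 24 h at 37 C in complete medium in 1536-well qHTS. Viability as cellular ATP by CellTiter-Glo luminescence; AC50 from Hill fits of concentration-response data.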

[11] = Cell Viability - LYMP2-002 (AID 977);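 note: compound exposure lasted 24 h at 37 °C; plate controls were DMSO only for no effect and 92 µM tetraoctylammonium bromide for full effect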
In short: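 Human lymphoblastoid LYMP2-002 cells, 2500 per well, exposed to compounds for 24 h at 37 C in complete medium; viability read as intracellular ATP by CellTiter-Glo luminescence, AC50 from Hill fits.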

[12] = Cell Viability - LYMP2-006 (AID 978); note: % is set by controls: 0 for no effect and ±100 for the full control effect; nearly all actives have a fitted effect of over 60% in size
In short: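 qHTS, 1536-well; 2500 cells/well, 5 hr 37 C; cpd 24 hr 37 C; CellTiter-Glo 30 min RT; luminescence. Tetraoctylammonium bromide pos. ctrl. AC50 via Hill eqn.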

[13] = Cell Viability - LYMP2-014 (AID 983);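 note: plate controls were DMSO only for no effect and 92 µM tetraoctylammonium bromide for full effect; nearly all actives have a fitted effect of over 50% in size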
In short: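 LYMP2-014 human lymphoblastoid cells, 2500/well, treated 24 h at 37 C in complete medium; viability by CellTiter-Glo ATP luminescence after 30 min at room temperature. AC50 from Hill fits of qHTS concentration-response; tetraoctylammonium bromide positive control.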

[14] = Cell Viability - LYMP2-016 (AID 984); note: % is set by controls: 0 for no effect and ±100 for the full control effect; nearly all actives have a fitted effect of over 55% in size
In short: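 qHTS, 1536-well: 2500 LYMP2-016 cells/well, 5 hr 37 C, compound added, 24 hr 37 C, CellTiter-Glo 30 min RT, luminescence. Tetraoctylammonium bromide positive control. AC50 via Hill fit.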

[15] = Cell Viability - LYMP2-026 (AID 989); note: % is set by controls: 0 for no effect and ±100 for the full control effect; nearly all actives have a fitted effect of over 50% in size
In short: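 Human lymphoblastoid LYMP2-026 cells, 2500/well, exposed to compound 24 h at 37 C in complete medium. Viability as intracellular ATP by CellTiter-Glo luminescence; AC50 from Hill fits of qHTS concentration-response.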

[16] = Cell Viability - LYMP1-002 - Assay at 24 hr (AID 993); note: % is set by controls: 0 for no effect and ±100 for the full control effect
In short: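 Human lymphoblastoid LYMP1-002 cells (2500/well) treated 24 h at 37 °C; viability as intracellular ATP by CellTiter-Glo luminescence. Tetraoctylammonium bromide as positive control; AC50 from Hill-equation fits of qHTS concentration-response.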

[17] = molecular target: Thyroid hormone receptor beta (Homo sapiens) (UniProt P10828); experiment: qHTS assay for small molecule agonists of thyroid hormone receptor beta signaling (AID 588545; calls by dose curve)
Sequence of Thyroid hormone receptor beta (Homo sapiens) (P10828 whole entry, looked up): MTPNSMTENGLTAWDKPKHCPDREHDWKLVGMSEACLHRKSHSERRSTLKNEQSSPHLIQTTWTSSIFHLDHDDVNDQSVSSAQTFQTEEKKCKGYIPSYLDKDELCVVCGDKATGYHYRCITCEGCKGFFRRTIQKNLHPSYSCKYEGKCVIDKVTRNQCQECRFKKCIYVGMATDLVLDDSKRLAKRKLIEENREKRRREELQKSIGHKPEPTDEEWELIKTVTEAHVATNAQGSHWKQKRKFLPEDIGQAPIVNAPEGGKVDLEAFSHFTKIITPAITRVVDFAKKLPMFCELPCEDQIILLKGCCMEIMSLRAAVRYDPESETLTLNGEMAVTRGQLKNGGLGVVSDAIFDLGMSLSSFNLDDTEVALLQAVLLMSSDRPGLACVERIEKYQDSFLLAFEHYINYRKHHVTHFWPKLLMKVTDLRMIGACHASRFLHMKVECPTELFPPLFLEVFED
In short: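 Agonist-mode beta-lactamase reporter assay, HEK 293 cells, 2% charcoal/dextran FBS; cells plated 4 hrs, compound 18 hrs at 37 C, CCF4 2 hrs RT. Normalized to 10 nM T3 (100%) and DMSO (0%); Hill fit gives EC50, efficacy.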

[18] = molecular target: Retinoic acid receptor RXR-alpha (Homo sapiens) (UniProt P19793); experiment: qHTS assay for small molecule antagonists of retinoid X receptor alpha signaling (AID 588546; active = well fitted inhibition curve with a large enough effect in the signal ratio, with a control signal flat, not every such curve was filed as active; the % refers to the signal ratio;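 note: cells stimulated with 9-cis-retinoic acid as agonist; % is set by controls: 0 for no effect and ±100 for the full control effect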); conditions: HEK293T RXRa-UAS-bla, beta-lactamase ratio, antagonist mode
Sequence of Retinoic acid receptor RXR-alpha (Homo sapiens) (P19793 whole entry, looked up): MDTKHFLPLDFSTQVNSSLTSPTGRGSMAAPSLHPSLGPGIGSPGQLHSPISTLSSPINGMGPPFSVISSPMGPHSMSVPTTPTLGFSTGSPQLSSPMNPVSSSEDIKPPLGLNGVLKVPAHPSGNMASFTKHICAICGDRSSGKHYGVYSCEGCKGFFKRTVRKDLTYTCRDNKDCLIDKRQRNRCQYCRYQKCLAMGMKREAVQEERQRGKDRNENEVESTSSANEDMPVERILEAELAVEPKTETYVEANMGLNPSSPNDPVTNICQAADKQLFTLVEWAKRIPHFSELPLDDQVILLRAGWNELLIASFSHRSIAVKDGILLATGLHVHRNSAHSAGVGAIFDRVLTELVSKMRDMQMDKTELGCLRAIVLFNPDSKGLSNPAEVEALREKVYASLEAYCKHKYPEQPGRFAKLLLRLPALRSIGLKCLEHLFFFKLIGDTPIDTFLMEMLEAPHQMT
In short: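 Beta-lactamase reporter inhibition, read as CCF4 fluorescence ratio (ex 405, em 460/530 nm) after 2 h at RT. HEK293T UAS-bla cells, 2500/well, were stimulated with 9-cis-RA at 500 or 100 nM final alongside test compound for 18 h at 37 C.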

[19] = molecular target: Voltage-gated inwardly rectifying potassium channel KCNH2 (Homo sapiens) (UniProt Q12809); experiment: qHTS Assay for Small Molecule Inhibitors of the Human hERG Channel Activity (AID 588834);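 note: top concentration of the series differs between compounds; % is set by controls: 0 for no effect and ±100 for the full control effect; lower thallium flux fluorescence means stronger hERG block; nearly all actives have a fitted effect of over 50% in size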
Sequence of Voltage-gated inwardly rectifying potassium channel KCNH2 (Homo sapiens) (Q12809 whole entry, looked up): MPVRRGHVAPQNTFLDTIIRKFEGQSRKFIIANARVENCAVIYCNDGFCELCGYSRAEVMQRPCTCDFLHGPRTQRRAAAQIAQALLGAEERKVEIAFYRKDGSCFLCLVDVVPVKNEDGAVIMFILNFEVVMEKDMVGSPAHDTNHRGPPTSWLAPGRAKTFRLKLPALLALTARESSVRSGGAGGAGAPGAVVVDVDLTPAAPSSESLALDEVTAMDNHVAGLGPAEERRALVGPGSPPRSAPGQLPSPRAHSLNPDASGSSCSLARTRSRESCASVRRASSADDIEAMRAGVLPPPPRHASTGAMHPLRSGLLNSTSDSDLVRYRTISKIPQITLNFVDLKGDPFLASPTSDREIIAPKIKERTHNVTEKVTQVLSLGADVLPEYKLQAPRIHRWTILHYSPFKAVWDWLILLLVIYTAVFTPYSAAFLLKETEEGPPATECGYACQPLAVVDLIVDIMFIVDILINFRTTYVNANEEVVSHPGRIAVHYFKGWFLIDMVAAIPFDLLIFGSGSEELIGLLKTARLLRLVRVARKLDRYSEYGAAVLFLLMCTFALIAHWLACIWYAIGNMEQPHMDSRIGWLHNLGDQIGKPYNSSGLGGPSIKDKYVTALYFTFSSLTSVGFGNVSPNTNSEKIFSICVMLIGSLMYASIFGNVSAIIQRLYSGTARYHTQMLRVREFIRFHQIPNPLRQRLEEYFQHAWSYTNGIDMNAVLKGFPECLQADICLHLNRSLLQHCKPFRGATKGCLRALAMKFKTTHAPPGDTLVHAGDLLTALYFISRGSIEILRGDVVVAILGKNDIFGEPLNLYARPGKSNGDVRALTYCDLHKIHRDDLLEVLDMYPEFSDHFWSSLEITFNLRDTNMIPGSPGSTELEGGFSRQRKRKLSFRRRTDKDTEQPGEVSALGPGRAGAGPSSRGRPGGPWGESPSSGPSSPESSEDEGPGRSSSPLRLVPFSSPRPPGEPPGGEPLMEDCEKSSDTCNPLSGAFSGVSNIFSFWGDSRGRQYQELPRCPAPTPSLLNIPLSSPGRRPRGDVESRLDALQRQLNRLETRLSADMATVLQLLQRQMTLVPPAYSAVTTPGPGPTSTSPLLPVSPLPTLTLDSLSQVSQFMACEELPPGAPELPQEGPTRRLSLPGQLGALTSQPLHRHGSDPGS
In short: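 Concentration-response qHTS measuring drop in thallium-sensitive dye signal. U2OS cells carrying BacMam hERG; compound exposure ~10 min, then stimulation buffer and 2 min read at 1 sec intervals.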

[20] = qHTS assay for small molecule agonists of the antioxidant response element (ARE) signaling pathway measured by Nrf2-dependant transcriptional activity - cell viability counter screen (AID 720653; active = well fitted curve in the direction sought with a large enough effect in the repeat runs; an effect the other way counts as inactive or inconclusive; note: % is set by controls: 0 for no effect and ±100 for the full control effect); conditions: ARE-bla HepG2 viability, CellTiter-Glo ATP luminescence, 16 h; max response: hits give low values
In short: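 ARE-bla HepG2 cells treated with compounds for 16 h at 37C; this counter screen measures viability as intracellular ATP by CellTiter-Glo luminescence after 30 min at room temperature.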

COCC(=O)O
inactive: activity change, negative = cytotoxicity [1] -6.52% | caspase-3 activation [2] 0.941% | Potency [3] | Potency [4] | Potency [5] | Potency [6] | Potency [7] | Potency [8] | Potency [9] | Potency [10] | Potency [11] | Potency [12] | Potency [13] | Potency [14] | Potency [15] | Potency [16] | outcome [17] | max response [18] 8.65% and -6.69% | Potency [19] | max response [20] 8.69% and 6.89%

Nc1ccc(Cl)cc1Cl
inactive: activity change, negative = cytotoxicity [1] -0.932% | caspase-3 activation [2] 0.852% | Potency [3] | Potency [4] | Potency [5] | Potency [6] | Potency [7] | Potency [8] | Potency [9] | Potency [10] | Potency [11] | Potency [12] | Potency [13] | Potency [14] | Potency [15] | Potency [16] | outcome [17] | max response [18] -0.389% and -0.876% | Potency [19] | max response [20] -3.23% and 2.15%

Cc1cccc([N+](=O)[O-])c1C
inactive: activity change, negative = cytotoxicity [1] 0.624% | caspase-3 activation [2] 0.0783% | Potency [3] | Potency [4] | Potency [5] | Potency [6] | Potency [7] | Potency [8] | Potency [9] | Potency [10] | Potency [11] | Potency [12] | Potency [13] | Potency [14] | Potency [15] | Potency [16] | outcome [17] | max response [18] -8.9% and -18.4% | Potency [19] | max response [20] 4.89% and -2.35%

CC(=O)OC/C=C(\C)CCC=C(C)C
inactive: activity change, negative = cytotoxicity [1] 3.05% | caspase-3 activation [2] 1.05% | Potency [4] | Potency [5] | Potency [6] | Potency [7] | Potency [8] | Potency [9] | Potency [10] | Potency [11] | Potency [12] | Potency [13] | Potency [14] | Potency [15] | Potency [16] | outcome [17] | max response [18] 5.08% and 4.69% | Potency [19] | max response [20] -2.65% and 12.5%

CCO
inactive: activity change, negative = cytotoxicity [1] -3.41% | caspase-3 activation [2] -0.073% | Potency [3] | Potency [4] | Potency [5] | Potency [6] | Potency [7] | Potency [8] | Potency [9] | Potency [10] | Potency [11] | Potency [12] | Potency [13] | Potency [14] | Potency [15] | Potency [16] | outcome [17] | max response [18] -6.86% | Potency [19] | max response [20] 7%

CCCCOCCO
inactive: activity change, negative = cytotoxicity [1] 5.22% and -6.35% | caspase-3 activation [2] 0.121% and 0.365% | Potency [3] | Potency [4] | Potency [5] | Potency [6] | Potency [7] | Potency [8] | Potency [9] | Potency [10] | Potency [11] | Potency [12] | Potency [13] | Potency [14] | Potency [15] | Potency [16] | outcome [17] | max response [18] 8.5% and -5.75% and -0.568% | Potency [19] | max response [20] 4.17% and -5.63% and -2.53%

Cc1ccccc1C
inactive: activity change, negative = cytotoxicity [1] -2.71% and -0.376% | caspase-3 activation [2] 3.87% and 7.19% | Potency [3] | Potency [4] | Potency [5] | Potency [6] | Potency [7] | Potency [8] | Potency [9] | Potency [10] | Potency [11] | Potency [12] | Potency [13] | Potency [14] | Potency [15] | Potency [16] | outcome [17] | max response [18] 24.2% and -2.36% | Potency [19] | max response [20] -17.8% and 4.54%
